The record followed here is PubChem BioAssay AID1211 (NMMLSC, 2008).

Each structure is given as a SMILES string. The source made the active and inactive calls. No rule for the calls is given here.

The target in the assay is Estrogen receptor (Homo sapiens) (UniProt P03372). In words: ERalpha ligand binders by competition, primary screen, cell-based, Cos7 ERalpha-GFP, flow cytometry (AID 1211).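 Also: 0% = DMSO vehicle wells and 100% = no E2-Alexa633 signal left.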 Conditions: fluorescent ligand competition, stronger effect = higher value. For orientation: In flow cytometry, cells or beads pass a laser one at a time.
Chain of Estrogen receptor (Homo sapiens) (P03372 whole entry, looked up): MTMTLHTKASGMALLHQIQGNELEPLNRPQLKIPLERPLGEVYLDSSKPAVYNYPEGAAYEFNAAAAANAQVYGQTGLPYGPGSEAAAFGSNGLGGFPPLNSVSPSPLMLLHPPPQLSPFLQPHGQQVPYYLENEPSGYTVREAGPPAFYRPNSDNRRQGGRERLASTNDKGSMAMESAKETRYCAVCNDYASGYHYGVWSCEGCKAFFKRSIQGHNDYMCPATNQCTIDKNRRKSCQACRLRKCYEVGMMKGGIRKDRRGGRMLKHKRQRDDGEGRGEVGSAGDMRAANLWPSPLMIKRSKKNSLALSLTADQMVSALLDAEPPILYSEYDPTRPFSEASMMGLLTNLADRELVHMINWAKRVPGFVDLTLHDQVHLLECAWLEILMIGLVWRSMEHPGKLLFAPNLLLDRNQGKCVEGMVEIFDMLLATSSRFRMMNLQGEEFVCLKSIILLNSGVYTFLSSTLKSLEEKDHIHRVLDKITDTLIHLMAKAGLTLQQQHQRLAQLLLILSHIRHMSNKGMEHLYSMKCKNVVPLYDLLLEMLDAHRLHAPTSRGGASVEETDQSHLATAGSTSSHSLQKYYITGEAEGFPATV

Consider `Nc1ccc(/C=C/C(=O)c2ccco2)cc1`, for which the inhibition of ligand binding runs as follows: (at 10 µM) 9% (inactive); (binding inhibition, at 0.1 µM) 11%.

For the molecule `Oc1c(Cl)cc(Cl)cc1Sc1cc(Cl)cc(Cl)c1O`, the inhibition of ligand binding by setting is: (at 10 µM) 37% (inactive); (binding inhibition, at 0.1 µM) 28%.

For `Oc1ccccc1N=Nc1nc(-c2ccccc2)c(-c2ccccc2)[nH]1`, the inhibition of ligand binding (at 10 µM) is 52% (inactive) and the inhibition of ligand binding (binding inhibition, at 0.1 µM) stood at 27%.

Take `CC(=O)c1cccc(NC(=O)Cc2cccs2)c1`: the inhibition of ligand binding (at 10 µM) is 3% (inactive) and the inhibition of ligand binding (binding inhibition, at 0.1 µM) came out at 40%.

As to `COc1cc(C2Nc3c(F)cccc3C3C=CCC32)cc(Br)c1OC` (stereo unspecified), the inhibition of ligand binding reads like this: (at 10 µM) 10% (inactive); (binding inhibition, at 0.1 µM) 20%.

As for `Cc1ccc(/C=c2\sc3nc(-c4ccco4)nn3c2=O)o1`, the inhibition of ligand binding was 37% (inactive) (at 10 µM) and 26% (binding inhibition, at 0.1 µM).

For the molecule `COc1ccc(NC(=O)c2ccco2)cc1N`, the inhibition of ligand binding was 2% (inactive) (at 10 µM) and 3% (binding inhibition, at 0.1 µM).

As for `Cc1ccc(C(=O)CSC2=C(C#N)C(c3ccco3)CC(=O)N2)c(C)c1` (stereo unspecified), the inhibition of ligand binding was 49% (inactive) (at 10 µM) and 53% (binding inhibition, at 0.1 µM).

For the molecule `Nc1ccc2nc(-c3ccc(Cl)cc3)[nH]c2c1`, the inhibition of ligand binding is 41% (inactive) (at 10 µM) and 30% (binding inhibition, at 0.1 µM).

As for `O=C1c2ccccc2C(=O)N1CCCc1nc2ccccc2c(=O)n1CCCn1ccnc1`, the inhibition of ligand binding runs as follows: (at 10 µM) 36% (inactive); (binding inhibition, at 0.1 µM) 23%.

Consider `c1ccc(OCc2nnc3sc(C4COc5ccccc5O4)nn23)cc1` (stereo unspecified), for which the inhibition of ligand binding was 0% (inactive) (at 10 µM) and 5% (binding inhibition, at 0.1 µM).

In the case of `Cc1nn(-c2ccccc2)c(C)c1NC(=O)Cc1cccs1`, the inhibition of ligand binding runs as follows: (at 10 µM) 11% (inactive); (binding inhibition, at 0.1 µM) 35%.

Consider `CCOc1ccc(CC2S/C(=N/c3ccccn3)NC2=O)cc1` (stereo unspecified), for which the inhibition of ligand binding was 8% (inactive) (at 10 µM) and 2% (binding inhibition, at 0.1 µM).

In the case of `COc1ccc(C2Nc3ccccc3C(=O)N2c2ccc(Cl)cc2)cc1Cn1cc([N+](=O)[O-])cn1` (stereo unspecified), the inhibition of ligand binding was 29% (inactive) (at 10 µM) and 49% (binding inhibition, at 0.1 µM).

`CCCCN(CCCC)S(=O)(=O)c1ccc(NC(=O)Cc2cccs2)cc1`: the inhibition of ligand binding was 61% (inactive) (at 10 µM) and 46% (binding inhibition, at 0.1 µM).

Regarding `CC(=O)N1c2ccc(Cl)cc2C2C=CCC2C1c1cccc2ccccc12` (stereo unspecified), the inhibition of ligand binding reads like this: (at 10 µM) 0% (inactive); (binding inhibition, at 0.1 µM) 13%.

As to `Nc1ccc(-n2cnc3cc([N+](=O)[O-])ccc32)cc1`, the inhibition of ligand binding is, setting by setting: (at 10 µM) 41% (active); (binding inhibition, at 0.1 µM) 66%.

For `O=C(Cn1nnc(-c2ccc3c(c2)OCO3)n1)NCc1ccco1`, the inhibition of ligand binding reads like this: (at 10 µM) 38% (inactive); (binding inhibition, at 0.1 µM) 62%.

`COc1ccc(C2Nc3ccccc3C(=O)N2c2ccc(C)cc2)cc1Cn1cc([N+](=O)[O-])cn1` (stereo unspecified): the inhibition of ligand binding (at 10 µM) is 26% (inactive) and the inhibition of ligand binding (binding inhibition, at 0.1 µM) came out at 7%.

In the case of `O=C(c1cccc(F)c1)N1CCN(C(=O)c2cc3ncc(Br)cn3n2)CC1`, the inhibition of ligand binding is 35% (inactive) (at 10 µM) and 50% (binding inhibition, at 0.1 µM).

Turning to `O=C(OC1CCCCC1)c1ccc2c(c1)C1C=CCC1C(C(=O)O)N2` (stereo unspecified), the inhibition of ligand binding (at 10 µM) is 42% (inactive) and the inhibition of ligand binding (binding inhibition, at 0.1 µM) came out at 14%.

With `CC(C)CC(=O)Nc1ccc(C(=O)COc2ccc(-c3nnco3)cc2)cc1`, the inhibition of ligand binding (at 10 µM) was 28% (inactive) and the inhibition of ligand binding (binding inhibition, at 0.1 µM) came out at 23%.

On to `O=C(O)c1cc(-c2ccco2)nc2ccccc12`, for which the inhibition of ligand binding is 57% (inactive) (at 10 µM) and 21% (binding inhibition, at 0.1 µM).

As to `COC(=O)C1=C(O)/C(=C\c2ccc(CNC(=O)C(=O)Nc3ccc(C)c(C)c3)o2)N=C1C`, the inhibition of ligand binding (at 10 µM) was 32% (inactive) and the inhibition of ligand binding (binding inhibition, at 0.1 µM) was found to be 31%.

`O=C(Cc1cccs1)Nc1ccc(S(=O)(=O)Nc2ncccn2)cc1`: the inhibition of ligand binding reads like this: (at 10 µM) 15% (active); (binding inhibition, at 0.1 µM) 87%.

Take `COc1ccc(Cl)cc1NC(=O)c1ocnc1C`: the inhibition of ligand binding by setting is: (at 10 µM) 21% (inactive); (binding inhibition, at 0.1 µM) 3%.

Turning to `CCn1c(SCC(=O)N2CCOCC2)nc2oc3c(Cl)cc(Cl)cc3c(=O)c2c1=O`, the inhibition of ligand binding is, setting by setting: (at 10 µM) 22% (inactive); (binding inhibition, at 0.1 µM) 5%.

As for `Nc1ncnc2c1ncn2C1CCC(CO)C(O)C1` (stereo unspecified), the inhibition of ligand binding by setting is: (at 10 µM) 0% (inactive); (binding inhibition, at 0.1 µM) 10%.

For `Oc1ccc(-c2nc(-c3ccc(O)c(O)c3)cs2)cc1`, the inhibition of ligand binding is 68% (active) (at 10 µM) and 39% (binding inhibition, at 0.1 µM).

Consider `CCn1c(SCC(=O)Nc2cccc(F)c2)nnc1-c1cc2cc(Br)ccc2o1`, for which the inhibition of ligand binding by setting is: (at 10 µM) 26% (inactive); (binding inhibition, at 0.1 µM) 35%.

As for `Nc1ccc2nc(-c3cccnc3)[nH]c2c1`, the inhibition of ligand binding is 44% (inactive) (at 10 µM) and 26% (binding inhibition, at 0.1 µM).

Consider `Cc1c(Cl)cccc1NS(=O)(=O)c1ccc2c(c1)C1C=CCC1C(c1ccc(C(=O)O)cc1)N2` (stereo unspecified), for which the inhibition of ligand binding (at 10 µM) is 55% (inactive) and the inhibition of ligand binding (binding inhibition, at 0.1 µM) is 1%.

For `O=C(NCc1ccco1)c1cc2c(s1)CSC2`, the inhibition of ligand binding is, setting by setting: (at 10 µM) 24% (inactive); (binding inhibition, at 0.1 µM) 25%.

On to `COc1ccc(C2CC(c3c(-c4ccccc4)c4cc(Cl)ccc4[nH]c3=O)=NN2S(C)(=O)=O)cc1OC` (stereo unspecified), for which the inhibition of ligand binding (at 10 µM) was 29% (inactive) and the inhibition of ligand binding (binding inhibition, at 0.1 µM) was determined as 37%.

As for `Cc1cc(=O)[nH]c(SCC(=O)NCc2ccco2)n1`, the inhibition of ligand binding is, setting by setting: (at 10 µM) 19% (inactive); (binding inhibition, at 0.1 µM) 8%.

Turning to `CCOc1cc(C2CC(=O)c3c(ccc4ccccc34)N2)ccc1O` (stereo unspecified), the inhibition of ligand binding is 32% (inactive) (at 10 µM) and 23% (binding inhibition, at 0.1 µM).

As for `CSc1nc2c(c(=O)[nH]1)C(c1cccs1)C1=C(CCCC1=O)N2` (stereo unspecified), the inhibition of ligand binding was 28% (inactive) (at 10 µM) and 30% (binding inhibition, at 0.1 µM).

As to `Nc1c(Cl)cc(Cl)cc1C(=O)OCC(=O)NC1CC1`, the inhibition of ligand binding runs as follows: (at 10 µM) 52% (inactive); (binding inhibition, at 0.1 µM) 13%.

On to `Cc1cccc(N2CCN(C(=O)c3cc4c(=O)n(C)c5ccccc5c4n3C)CC2)c1C`, for which the inhibition of ligand binding is 55% (inactive) (at 10 µM) and 11% (binding inhibition, at 0.1 µM).

Consider `COc1ccc(C2Nc3ccccc3C(=O)N2c2ccc(F)cc2)cc1CSc1ccccn1` (stereo unspecified), for which the inhibition of ligand binding is 10% (inactive) (at 10 µM) and 28% (binding inhibition, at 0.1 µM).

For the molecule `O=C(CSc1nnc(-c2ccc(OC(F)F)cc2)o1)NC(=O)NCc1ccco1`, the inhibition of ligand binding (at 10 µM) was 34% (inactive) and the inhibition of ligand binding (binding inhibition, at 0.1 µM) is 26%.

With `COC(=O)c1c(NC(=O)Cc2cccs2)sc2c1CCCC2`, the inhibition of ligand binding was 57% (active) (at 10 µM) and 70% (binding inhibition, at 0.1 µM).

For `Cc1ccc(NC(=O)CN2C(=O)S/C(=C/c3ccc(-c4cc(C(=O)O)ccc4C)o3)C2=O)cc1C`, the inhibition of ligand binding was 50% (inactive) (at 10 µM) and 39% (binding inhibition, at 0.1 µM).
